Reference: PubChem BioAssay AID504332 (National Center for Advancing Translational Sciences (NCATS), 2011)
Out of some 350,000 compounds screened, about 31,000 (8.9%) were called active. Another 15% or so got no clear call; they are omitted. The call rests on the fitted dose curve; in most records, active means well fitted inhibition curve with a large enough effect; inconclusive means small, poorly fitted or top-dose-only effect; inactive means no such curve, though single readings can be large or run the other way. Many of the other results were omitted from the sample, so actives are more common in it than they were.

target: Histone-lysine N-methyltransferase EHMT2 (Homo sapiens) (UniProt Q96KQ7); test: qHTS Assay for Inhibitors of Histone Lysine Methyltransferase G9a; details: G9a H3K9 monomethylation, AlphaScreen, 2 h; series mostly up to 59 µM; activity, negative = inhibition: at the top concentration; further: nearly all actives have a fitted effect of over 75% in size
Procedure, shortened: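 Signal arises when biotinylated H3K9 peptide, once monomethylated, bridges streptavidin donor and antibody-captured acceptor beads. Enzyme at 20 nM was preincubated 15 min with test compounds; peptide 500 nM and SAM 20 uM then reacted for 2 h.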
On the % scale 0 is the no-effect control and ±100 the full control effect; potency means the concentration at half of the fitted maximal effect.

Chain of Histone-lysine N-methyltransferase EHMT2 (Homo sapiens) (Q96KQ7 913-1193 limits assumed): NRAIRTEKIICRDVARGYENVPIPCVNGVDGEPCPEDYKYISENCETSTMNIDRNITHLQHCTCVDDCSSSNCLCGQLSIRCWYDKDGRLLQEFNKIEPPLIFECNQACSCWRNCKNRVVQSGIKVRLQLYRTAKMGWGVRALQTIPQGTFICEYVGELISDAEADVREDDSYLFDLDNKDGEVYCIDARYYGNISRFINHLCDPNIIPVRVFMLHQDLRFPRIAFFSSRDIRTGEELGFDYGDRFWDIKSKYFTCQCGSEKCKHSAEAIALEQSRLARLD

| Structure (SMILES) | activity, negative = inhibition | Potency |
| --- | --- | --- |
| COc1ccc(S(=O)(=O)N2CCOCC2)cc1NC(=O)Cc1c(F)cccc1Cl | 17.5% [at 12.7 µM] (inactive) |  |
| O=C(CSc1nccn1C1CCCC1)Nc1cc(C(F)(F)F)ccc1Cl |  | 12.6 µM (active) |
| Cc1ccc(N2CC(C(=O)N3CCC4(CC3)CC(=O)c3ccccc3O4)CC2=O)cc1C (stereo not given) | 6.18% [at 0.501 µM] (inactive) |  |
| CN(Cc1nc2ccccc2s1)C(=O)c1ccc(F)cc1 | -9.17% [at 102 µM] (inactive) |  |
| Cc1ccc2oc3c(c(=O)c2c1)C(c1ccc(O)cc1)N(Cc1ccc2c(c1)OCO2)C3=O (stereo not given) | -10.3% (inactive) |  |
| CCN1CCN(C(=O)N(Cc2ccc(Cl)cc2)S(=O)(=O)c2ccc(C)cc2)CC1 | 19.8% [at 2.33 µM] (inactive) |  |
| Cc1ccc(NC(=O)Cc2nc(COC(=O)C(C)NS(=O)(=O)c3ccc(C)cc3)cs2)cc1 (stereo not given) | -6.75% [at 12.7 µM] (inactive) |  |
| CCN(CC)S(=O)(=O)c1ccc(C)c(NC(=O)COc2ccc(Br)cc2Cl)c1 | 13.3% (inactive) |  |
| COc1ccc(N=Nc2c(-c3ccc(OC)cc3)[nH]oc2=O)cc1 |  | 39.8 µM (active) |
| Cc1cc(C)n2nc(C(=O)N3CCN(Cc4ccc5c(c4)OCO5)CC3)nc2n1 | -7.72% [at 102 µM] (inactive) |  |
| Cn1c(=O)c2[nH]c(NCC3CCCO3)nc2n(-c2ccccc2)c1=O (stereo not given) |  | 8.91 µM (active) |
| Cc1ccc(C(=O)Nc2sc(Cc3ccc4c(c3)OCO4)c(C)c2C(N)=O)cc1 |  | 50.1 µM (active) |
| CCS(=O)(=O)C1=NSC2=NC(=O)/C(=C\c3ccc(OS(=O)(=O)c4ccccc4)cc3)C(=N)N21 |  | 39.8 µM (active) |
| COc1ccccc1CNC(=O)CCn1c(=O)c2ccccc2n(CC(=O)Nc2cccc(Cl)c2)c1=O | -25% (inactive) |  |
| COc1ccccc1-n1ccnc1SCC(=O)NC(C)(C)C | 19.7% [at 102 µM] (inactive) |  |
| CCOC(=O)c1ccc(NC(=O)C2CC(=O)NC(=Nc3ccc(C)c(C)c3)S2)cc1 (stereo not given) | -67.7% (inactive) |  |
| Cc1cccc(C)c1NC(=O)N1CC(C)OC(C)C1 (stereo not given) | 16.9% [at 102 µM] (inactive) |  |
| COc1ccccc1C(=O)Nc1c(C(=O)N(C)Cc2ccccc2)sc2nc(C)c(Cl)c(C)c12 | -34.1% (inactive) |  |
| CN1C/C(=C/c2cccs2)C(=O)/C(=C\c2cccs2)C1 | 1.72% [at 12.7 µM] (inactive) |  |
| COc1ccc(-n2nc(C(=O)NCCc3ccc(Cl)cc3)c3c4ccccc4n(C)c3c2=O)cc1Cl | 3.47% (inactive) |  |
| COc1ccc(C(=O)Nc2ccc(F)cc2F)cc1 | 29.4% [at 12.7 µM] (inactive) |  |
| COc1ccc(NC(=O)CSc2nccn2C2CCCC2)cc1OC | 9.83% (inactive) |  |
| COc1ccc(-c2nn3c(-c4ccc(OC)cc4)nnc3c3ccccc23)cc1 | 16.8% (inactive) |  |
| COC(=O)C1=NN(c2ccccc2)C2C(=O)N(c3ccccc3OC)C(=O)C12 (stereo not given) | -8.07% (inactive) |  |

| Structure (SMILES) | activity, negative = inhibition | Potency |
| --- | --- | --- |
| CC(=O)N/C(=C\c1ccccc1)C(=O)OC(C)C(=O)N(C)c1ccccc1 (stereo not given) | 7.54% [at 102 µM] (inactive) |  |
| Cc1c(NC(=O)C(C)(C)C)cccc1-c1nc2ccccc2s1 | 2.75% (inactive) |  |
| COc1cccc(CNC(=O)C2CCN(S(=O)(=O)c3ccc4c(ccn4C)c3)CC2)c1 |  | inactive |
| Cc1ccc(NC(=O)CN2C(=O)C(c3ccc(F)cc3)=NC23CCCCCC3)c(C)c1 | 26.7% (inactive) |  |
| CCN(CC)CCNC(=O)CN1N=C(c2ccc(OC)cc2)CCC1=O | -2.08% (inactive) |  |
| O=C(Cc1ccc(-n2c(=O)[nH]c3ccccc3c2=O)cc1)N1CCN(c2cccc(Cl)c2)CC1 | -10.6% [at 12.7 µM] (inactive) |  |
| CC/C(=N\NC(=O)c1c(C)nc2ccccn12)c1ccc(Cl)cc1 | 15.2% [at 102 µM] (inactive) |  |
| COc1cccc(-c2nc(S(=O)(=O)c3ccccc3)c(N3CCOCC3)o2)c1 | -43% [at 12.7 µM] (inactive) |  |
| Cc1ccc(OCc2n[nH]c(=S)n2-c2ccccc2)cc1 |  | 1.58 µM (active) |
| Cc1ccc(C)c(NC(CC(=O)c2ccccc2)C(=O)OCC(=O)c2cccs2)c1 (stereo not given) |  | 28.2 µM (active) |
| CCN(/N=C/c1ccc(N(C)C)cc1)c1nc2ccccc2[nH]1 |  | 2.82 µM (active) |
| CC(C)Sc1ncnc2c1cnn2-c1ccccc1 | 326% [at 102 µM] (inactive) |  |
| O=C(CC1SC(N2CCCC2)=NC1=O)Nc1ccc(C(=O)NCCc2ccc(F)cc2)cc1 (stereo not given) | 9.67% [at 0.501 µM] (inactive) |  |
| COc1ccc(-c2cn3nc(N4CCCC(C(=O)NCCCOC(C)C)C4)sc3n2)cc1 (stereo not given) | -36.6% (inactive) |  |
| O=C(CN1CCc2ccccc21)NC(c1ccccc1)c1ccccc1 |  | 39.8 µM (active) |
| CC(C(=O)Nc1ccc(S(=O)(=O)N2CCCC2)cc1)N(C)Cc1ccc(F)cc1 (stereo not given) | 2.24% [at 2.33 µM] (inactive) |  |
| O=c1[nH][nH]c(=O)c2cc(N3CCCC3)ccc12 | -1.28% [at 102 µM] (inactive) |  |
| Cc1noc2ncnc(NCc3ccccc3Cl)c12 | 1.98% (inactive) |  |
| Cc1ccc(Nc2cc(C)nc3c(C)ccc([N+](=O)[O-])c23)cc1 |  | 11.2 µM (active) |
| Cn1c(=O)[nH]c(=O)c2c1nc(N1CCN(C(c3ccccc3)c3ccccc3)CC1)n2CCO | -6.95% [at 102 µM] (inactive) |  |
| COc1ccc(C2C(=O)N(C3CCCCCC3)CC(=O)N2CCc2ccc(Cl)cc2)cc1OC (stereo not given) | -9.54% (inactive) |  |
| O=C(NCCCN1CCCC1=O)C(=O)NCC1OCCN1S(=O)(=O)c1ccc(Br)cc1 (stereo not given) | 30.6% [at 102 µM] (inactive) |  |
| CC(=O)N1CCc2cc(S(=O)(=O)NC(Cc3ccccc3)C(=O)NCc3ccc(C)cc3)ccc21 (stereo not given) | -7.19% (inactive) |  |
| O=C(/C=C/c1ccc(N2CCOCC2)cc1)c1ccccc1 | 96.9% [at 102 µM] (inactive) |  |

| Structure (SMILES) | activity, negative = inhibition | Potency |
| --- | --- | --- |
| C=CCOC(=O)C1=C(C)OC(N)=C(C#N)C1c1ccc(F)cc1 (stereo not given) | 14.3% [at 2.33 µM] (inactive) |  |
| CC1CCCCN1Cc1c(O)ccc2c(=O)c(-c3cccc(Cl)c3)c(C(F)(F)F)oc12 (stereo not given) | -1.19% (inactive) |  |
| COC(=O)CNc1nc(Cl)nc(N2CCC(C)CC2)n1 |  | 56.2 µM (active) |
| COc1cc(C#Cc2ccc3cc(CCCO)oc(=O)c3c2)cc(OC)c1 | -2.15% [at 0.501 µM] (inactive) |  |
| N#Cc1ccc(C(=O)OCC(=O)NC(=O)NC2CCCCC2)cc1 | 13.4% [at 2.33 µM] (inactive) |  |
| O=C(CN1C(=O)CCC1=O)Nc1ccc(S(=O)(=O)N2CCOCC2)cc1 | 7.29% (inactive) |  |
| CCC1(c2ccccc2)NC(=O)N(CC(=O)Nc2ccccc2C(=O)NC2CCCC2)C1=O (stereo not given) | 20.5% [at 0.501 µM] (inactive) |  |
| CN(C(=O)CSc1nnc(-c2ccc3c(c2)OCO3)o1)C1CCS(=O)(=O)C1 (stereo not given) | 23.8% [at 12.7 µM] (inactive) |  |
| CCCNC(=O)C(CC)n1nc(CC)n2c(cc3oc(C)cc32)c1=O (stereo not given) | -25.5% (inactive) |  |
| COc1ccc(OC)c(S(=O)(=O)N2CCCC(C(=O)N3CCC(C(N)=O)CC3)C2)c1 (stereo not given) | 0.506% [at 102 µM] (inactive) |  |
| CCc1ccc(CNC(=O)c2cc3c(=O)n(CC)c4ccccc4c3s2)cc1 | -20.7% (inactive) |  |
| CC(C)n1ncc2c(C(=O)NCc3ccccc3CN(C)C)cc(C3CC3)nc21 | -9.59% (inactive) |  |
| CC1CCN(S(=O)(=O)c2nnc(NC(=O)COc3ccccc3F)s2)CC1 | -0.0742% [at 102 µM] (inactive) |  |
| Cc1ccccc1CN1C[C@@H]2C[C@@H](c3cn(C)nc3-c3ccccc3)N3CCC[C@@]23C1=O |  | 10 µM (active) |
| Cc1ccc(-c2csc(NC(=O)C3=COCCO3)n2)cc1C |  | 56.2 µM (active) |
| COc1ccc([C@H]2CC(=O)C=C(c3ccc(OC(F)(F)F)cc3)C2)cc1OC | -10% [at 2.33 µM] (inactive) |  |
| Cc1cccc(NC(=O)Nc2ccc(OCc3ccccc3)cc2)n1 | 8.02% [at 2.33 µM] (inactive) |  |
| CCN(CC)c1ccc(NC(=O)CN2C(=O)NC3(CCc4ccccc43)C2=O)cc1 (stereo not given) | 79.1% [at 12.7 µM] (inactive) |  |
| COc1ccc(OC)c(CNC(=O)c2c3c(nc4ccccc24)C(=O)N(C2CCCCC2)C3)c1 | 8.12% (inactive) |  |
| COc1ccccc1CCNC(=O)CN1C(=O)NC2(CCCC2)C1=O | 8.45% [at 0.501 µM] (inactive) |  |
| COc1ccc(NC(=O)ON=C2c3ccccc3-c3ccccc32)cc1 |  | 25.1 µM (active) |
| CCc1nn(CC(=O)Nc2cc(C)cc(C)c2)c(=O)c2cc3sccc3n12 | -17.4% (inactive) |  |
| Cc1cccc(NC(=O)CSc2nc3c([nH]c4ccccc43)c(=O)n2-c2cc(C)cc(C)c2)c1 | 2.1% (inactive) |  |
| Cc1cc(C)n(-c2nc(O)cc(=O)[nH]2)n1 |  | 4.47 µM (active) |

| Structure (SMILES) | activity, negative = inhibition | Potency |
| --- | --- | --- |
| Cc1cccc(NC(=O)c2nc[nH]c2C(=O)NCC(=O)OCc2ccccc2)c1 | 18.7% (inactive) |  |
| CCOC(=O)C1CCCCN1Cc1ccc(OC)c(OC)c1OC (stereo not given) |  | 12.6 µM (active) |
| COc1ccc(CN2CCN(C(=O)c3cc(C4CC4)nn3-c3ccccc3)CC2)cc1F | -5.17% (inactive) |  |
| COc1ccc(Nc2nc(-c3ccccc3)cs2)cc1 |  | 12.6 µM (active) |
| CCOC(=O)CC1(NC(=O)c2cc(COc3cncc(Cl)c3)on2)CCCCC1 | 0.787% [at 102 µM] (inactive) |  |
| O=C(c1cncc(Br)c1)N1CCN(c2ccc([N+](=O)[O-])cc2)CC1 | -29.7% (inactive) |  |
| C=CCOc1ccc(/C=C/C(=O)OCC(=O)NC(C)c2ccc(F)cc2)cc1 (stereo not given) | -17.7% [at 102 µM] (inactive) |  |
| COc1cc(CCC(=O)N2CCN(c3ccccc3Cl)CC2)cc(OC)c1OC | -9.07% [at 102 µM] (inactive) |  |
| O=C(CN1C(=O)NC2(CCOc3ccccc32)C1=O)NCc1ccc(F)cc1 (stereo not given) | 28.5% [at 12.7 µM] (inactive) |  |
| COc1ccccc1NC(=O)CSc1nnc(C)n1CC1CCCO1 (stereo not given) |  | inactive |
| CCOc1cc2[nH]c(=S)n(CCCN3CCCC3=O)c(=O)c2cc1OCC | -45.8% [at 12.7 µM] (inactive) |  |
| CC1CC(=O)Nc2ccccc2N1C(=O)COc1ccc2cc(Br)ccc2c1 (stereo not given) | -5.57% [at 2.33 µM] (inactive) |  |
| CN(CC(=O)Nc1cccc(F)c1)CC(=O)Nc1cccc([N+](=O)[O-])c1 | -15.7% (inactive) |  |
| COc1cccc(C(=O)N(Cc2cccc(Cl)c2)Cc2ccco2)c1 | -21.4% (inactive) |  |
| C=CCNC(=O)CSc1nc2sc(C)c(C)c2c(=O)[nH]1 | -15.5% [at 102 µM] (inactive) |  |
| CCOc1ccc(CNC(=O)C2CCCN(S(=O)(=O)N(CC)c3ccc(OCC)cc3)C2)cc1 (stereo not given) | -17.3% (inactive) |  |
| OC(COc1cccc2ccccc12)CN1CCN(c2ccccn2)CC1 (stereo not given) |  | 50.1 µM (active) |
| Cc1c(C)c2ccc(OCC(=O)N3CCC(C(=O)O)CC3)c(C)c2oc1=O | -7.73% [at 102 µM] (inactive) |  |
| COc1ccc(OC)c(S(=O)(=O)Nc2c(C)nn(C)c2C)c1 | 3.63% [at 12.7 µM] (inactive) |  |
| CCn1cc(C(=O)NCc2ccc(C)cc2)c(=O)c2cc(S(=O)(=O)N3CCc4ccccc4C3)ccc21 | -3.65% (inactive) |  |
| Cc1ccc(-c2nnc(SCc3ccccc3C)o2)cc1 | 63.6% (inactive) |  |
| CS(=O)(=O)c1sc(C(=O)NC(=S)Nc2ccc(OC(F)(F)F)cc2)c2c1C=CCC2 |  | 50.1 µM (active) |
| COc1ccccc1N(C)S(=O)(=O)c1ccc(Cl)c(C(=O)Nc2ccncc2)c1 | 9.32% (inactive) |  |
